This is part of a sample that, as a whole, favours compounds with a hit. Of some 79,000 tested, about 15% had one in any assay. A number with no mark means an inactive call. Active and inactive are the calls of the source. Cut-off read from the data, not from the text of the source: active = growth inhibition above about 70%; inactive = the rest.
Tests used:
[1] = NCI Yeast Anticancer Drug Screen. Data for the rad50 strain (AID 155);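 note: 0% = growth of vehicle-only cultures of the same strain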; details: S. cerevisiae rad50 strain growth inhibition, hits give high values
Outline: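 Vehicle-treated cultures provide the reference for the growth inhibition reported for compound-exposed, repair-deficient yeast.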

[2] = NCI Yeast Anticancer Drug Screen. Data for the mec2-1 strain (AID 157); details: S. cerevisiae mec2-1 strain, hits give high values
Outline: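 Yeast mec2-1 mutant treated with compound. Readout: growth inhibition vs vehicle controls.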

[3] = NCI Yeast Anticancer Drug Screen. Data for the sgs1 mgt1 strain (AID 161);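 note: 0% = growth of cultures given vehicle only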; details: S. cerevisiae sgs1 mgt1 strain, hits give high values
Outline: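 Test agents were incubated with a DNA-repair-mutant yeast strain. Growth was then read and compared against vehicle-treated controls.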

[4] = NCI Yeast Anticancer Drug Screen. Data for the cln2 rad14 strain (AID 165);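 note: 0% = growth equal to vehicle treated cultures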; details: S. cerevisiae cln2 rad14 strain, hits give high values
Outline: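 cln2 rad14 yeast strain; compound exposure; growth inhibition read vs vehicle controls.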

[5] = NCI Yeast Anticancer Drug Screen. Data for the bub3 strain (AID 167); details: S. cerevisiae bub3 mutant strain, hits give high values
Outline: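 Mutant yeast screening strain plus compound; vehicle-treated cultures serve as the 0% inhibition reference.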

[6] = NCI Yeast Anticancer Drug Screen. Data for the mlh1 rad18 strain (AID 175); details: S. cerevisiae mlh1 rad18 strain growth inhibition, hits give high values
Outline: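 Yeast w/ defined DNA-repair lesions; compound exposure; growth vs vehicle controls → % inhibition.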

[7] = at 5.0 µM (retest, dose inferred, filed as 0.5)
[8] = at 50.0 µM (retest, dose inferred, filed as 5.0)

SMILES | growth inhibition [1, 7] | growth inhibition [1, 8] | growth inhibition ([1]; at 50.0 µM) | growth inhibition [2, 7] | growth inhibition [2, 8] | growth inhibition ([2]; at 50.0 µM) | growth inhibition [3, 7] | growth inhibition [3, 8] | growth inhibition ([3]; at 50.0 µM) | growth inhibition [4, 7] | growth inhibition [4, 8] | growth inhibition ([4]; at 50.0 µM) | growth inhibition [5, 7] | growth inhibition [5, 8] | growth inhibition ([5]; at 50.0 µM) | growth inhibition [6, 7] | growth inhibition [6, 8] | growth inhibition ([6]; at 50.0 µM)
CCCCCC(C)NCCOC(=O)c1ccccc1 (stereo not given) | 3% | 78% (active) | 50.8% | -13% | 82% (active) | -10.7% | -8% | 79% (active) | 59.4% | 0% | 26% | 67.2% | 3% | 84% (active) | 75.5% (active) | 18% | 89% (active) | 40.5%
O=c1[nH]c(=O)c2cc([N+](=O)[O-])cc([N+](=O)[O-])c2[nH]1 | 9% | 75% (active) | 50.6% | 6% | 57% | 73.7% (active) | 12% | 78% (active) | 54.9% | -3% | 63% | 25.7% | 8% | 70% (active) | 78.3% (active) | 5% | 38% | 75% (active)
Cc1nc(-c2cccc(Cl)c2)oc1-c1ccccc1 | 2% | 78% (active) | 28.4% | 8% | 78% (active) | 27.8% | 17% | 85% (active) | 40.2% | 1% | 80% (active) | 53.4% | -3% | 76% (active) | 47.8% | 4% | 76% (active) | 58.5%
Cc1cc(C)c(C(=O)C(Br)C(Br)c2ccccc2)c(C)c1 (stereo not given) | 54% | 94% (active) | 95.6% (active) | 43% | 97% (active) | 95.5% (active) | 63% | 95% (active) | 95.8% (active) | 15% | 91% (active) | 83.4% (active) | 47% | 93% (active) | 94.5% (active) | 46% | 94% (active) | 95.6% (active)
CCC1(O)c2ccccc2C(O)(CC)c2ccccc21 (stereo not given) | 11% | 28% | 74% (active) | 3% | 40% | 89.6% (active) | 5% | 53% | 23.4% | 3% | 21% | 96.5% (active) | 7% | 54% | 97% (active) | 14% | 68% | 97.7% (active)
N#CC(=C1C=CC(=NO)C=C1)c1cccc2ccccc12 | 36% | 91% (active) | 93.2% (active) | 15% | 94% (active) | 95.5% (active) | 39% | 92% (active) | 93.1% (active) | 3% | 91% (active) | 90.2% (active) | 5% | 91% (active) | 96.2% (active) | 28% | 91% (active) | 87.8% (active)
Cn1cc(NC(=O)c2cc(NC(=O)CCCCCCC(=O)Nc3cc(C(=O)Nc4cc(C(=O)NCCC(=N)N)n(C)c4)n(C)c3)cn2C)cc1C(=O)NCCC(=N)N | 87% (active) | 98% (active) | 91.8% (active) | 89% (active) | 99% (active) | 93.8% (active) | 82% (active) | 99% (active) | 93% (active) | 44% | 95% (active) | 91.3% (active) | 92% (active) | 98% (active) | 92.2% (active) | 90% (active) | 98% (active) | 92.2% (active)
CCCCCc1cc(C(=O)OC/C(C)=N/O)c2ccccc2n1 | -5% | 90% (active) | 97.2% (active) | -9% | 95% (active) | 97.5% (active) | -6% | 91% (active) | 96.5% (active) | -5% | 92% (active) | 83.2% (active) | -6% | 93% (active) | 97.8% (active) | -6% | 93% (active) | 97.4% (active)
C=CCNC(=O)NC(=O)CSC1=NNC2(C(=O)N1)c1ccccc1-c1ccccc12 | -4% | 74% (active) | 85.2% (active) | -21% | 65% | 78.7% (active) | -11% | 85% (active) | 87.1% (active) | 2% | 82% (active) | 85.7% (active) | -16% | 91% (active) | 86.5% (active) | -6% | 88% (active) | 86.7% (active)
CCOC(=O)C1=C(C)NC2=C(C(=O)N(c3ccccc3)C2c2ccccc2)C1c1ccccc1 (stereo not given) | 5% | 5% | 72.5% (active) | 9% | 9% | 56.4% | 3% | 3% | 63.1% | -11% | -11% | 65.6% | -7% | -7% | 49.2% | 8% | 8% | 54.1%
CCCCCCC(C)S(=O)(=O)c1ccc(C)cc1 (stereo not given) | 3% | 63% | 58.5% | 14% | 83% (active) | 84.7% (active) | 7% | 75% (active) | 59.7% | 5% | 13% | 5.1% | 0% | 50% | 17.1% | -3% | 47% | 51.2%
CCOC(=O)/C(Cl)=C(\C)Nc1nc2c(ccc3ccccc32)s1 | 22% | 20% | 8.8% | 1% | 66% | 26.6% | -8% | 31% | -0.75% | 15% | 71% (active) | 97.3% (active) | -4% | 94% (active) | 94.9% (active) | 0% | 21% | 0.6%
CC(=O)Nc1ccc(NC(=S)Nc2ccc(NC(C)=O)cc2)cc1 | 97% (active) | 99% (active) | 92% (active) | 47% | 100% (active) | 15% | 68% | 100% (active) | -1.7% | 43% | 99% (active) | -5.1% | 62% | 100% (active) | 0.6% | 82% (active) | 99% (active) | 13.8%
CC(C)C(Cl)CC/C(CBr)=C(\Cl)CCl (stereo not given) | 28% | 89% (active) | 75% (active) | 29% | 92% (active) | 80.8% (active) | 27% | 99% (active) | 92.4% (active) | 24% | 96% (active) | 91.1% (active) | 23% | 98% (active) | 92.3% (active) | 28% | 97% (active) | 18.9%
CC(C)C1/C(=N/O)CC(c2ccccc2)N(N=O)C1c1ccccc1 (stereo not given) | 10% | 97% (active) | 82.3% (active) | -13% | 98% (active) | 93% (active) | 3% | 98% (active) | 90.7% (active) | 15% | 96% (active) | 87.7% (active) | 4% | 98% (active) | 88% (active) | -6% | 98% (active) | 90.3% (active)
CC(Br)C(=O)c1ccc(OCc2ccccc2)cc1 (stereo not given) | 15% | 84% (active) | 90.7% (active) | 14% | 99% (active) | 94.2% (active) | 8% | 75% (active) | 89.9% (active) | 22% | 78% (active) | 92.3% (active) | 6% | 99% (active) | 90% (active) | 13% | 94% (active) | 77.9% (active)
O=[N+]([O-])c1cc(C(F)(F)F)cc([N+](=O)[O-])c1CCl | 100% (active) | 100% (active) | 99.7% (active) | 100% (active) | 100% (active) | 99.8% (active) | 100% (active) | 100% (active) | 99.6% (active) | 100% (active) | 100% (active) | 99.4% (active) | 100% (active) | 100% (active) | 99.4% (active) | 100% (active) | 100% (active) | 99.7% (active)
O=C1c2cccc3cc([N+](=O)[O-])cc(c23)C(=O)N1O | 34% | 56% | 82.7% (active) | 15% | 32% | 91.3% (active) | 13% | 37% | 81.2% (active) | 20% | 35% | 32.4% | 18% | 64% | 70.5% (active) | 31% | 71% (active) | 80.7% (active)
CC1=C(c2ccccc2)C(=O)OC1=O | 5% | 11% | 52.5% | 2% | 0% | 2.7% | 4% | 6% | -4.65% | 0% | 3% | -28.4% | -2% | 3% | 3.7% | 13% | 14% | -10.4%
COc1ccc(N=Nc2ccc3oc(=O)c(C(=O)Nc4ccc(Cl)cc4)cc3c2)cc1 | 29% | 98% (active) | 98.5% (active) | 16% | 98% (active) | 98.9% (active) | 0% | 98% (active) | 98.3% (active) | 16% | 98% (active) | 98.3% (active) | 14% | 97% (active) | 98.8% (active) | 33% | 99% (active) | 98.7% (active)

Source: PubChem BioAssay (NCI)
